Hits are enriched below; roughly 3.5% of the tested compounds scored in any of these assays.
MITF inh – blocks human microphthalmia-associated transcription factor | inhibition, % at 2.6 µM | 0.91% of 650,000 active | AID 1259374 | AlphaScreen MITF homodimerization, bead proximity signal; in the data active = inhibition above about 50%;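 note: 0% = vehicle wells with protein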
FBW7 act – human FBW7 E3 ligase activation, primary screen; Q969H0; AlphaScreen FBW7–phospho-cyclin E peptide binding, activator screen; normalized activity (activation), % at 26.1 µM; 0.13% of 650,000 active; AID 1259310; in the data active = normalized activity above about 1.9%;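 note: purified mutant Fbw7 with reduced substrate affinity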
TEAD-YAP inh – TEAD-YAP interaction inhibition; HEK-TIYL cells, TEAD-Gal4/YAP UAS-luciferase luminescence; 1.4% of 640,000 active; inhibition, % at 9.12 µM; in the data active = inhibition above about 32%;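 note: 0% = median of test compound wells and 100% = reference inhibitor wells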
GPR151 ag – activators of human GPR151. Q8TDV0. PathHunter beta-arrestin GPR151 cells, luminescence. activation, % at 11.2 µM. 1% of 650,000 active; in the data active = activation above about 4.9%;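 note: 0% = median of compound wells and 100% = cells with positive control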
* = called active by the depositor; . = no result shown.

SMILES	MITF inh	FBW7 act	TEAD-YAP inh	GPR151 ag
N#Cc1cc(-c2ccnc(Nc3ccc(-n4cnc(-c5ccccn5)n4)cc3)n2)cc(N2CCCC(O)C2)c1 (stereo unspecified)	9	0	50*	1
N=C1SCC(=O)N1c1ncc(Cc2cccc(C(F)(F)F)c2)s1	10	0	23	-2
CC(=C\c1sc2oc3ccccc3c2[n+]1CCO)/C=C1/Sc2oc3ccccc3c2N1CCO	-8	0	-1	-1
OCc1cccc(-c2cnn3c(NCCc4cccnc4)ccnc23)c1	1	1	89*	-1
COc1ccc(C2C(C(C)=O)=C(O)C(=O)N2CCO)c(OC)c1 (stereo unspecified)	-7	0	-2	0
Cc1nc(NCCC2=CCCCC2)c2cc(C)sc2n1	-1	0	41*	0
COC(=O)c1ccc(N2N=C(C)/C(=C/c3ccc(OCc4ccc(Cl)cc4)c(OC)c3)C2=O)cc1	24	2.0*	-70	3
Brc1cccc(CN2CCOCC2)c1	-4	0	0	1
COc1ccc(C2CC(c3ccc(Cl)cc3)=NN2c2nc(-c3cccc(N4C(=O)c5ccccc5C4=O)c3)cs2)cc1OC (stereo unspecified)	-9	0	4	0
COc1ccc(CC(=O)Nc2cc(-c3cn[nH]c3)ccn2)cc1	-7	0	92*	1
CC1=CC(C)(C)N(S(=O)(=O)c2ccc(C)cc2)c2cc(C)c(C)cc21	-1	0	65*	0
CCCC(C)NC(=O)/C=C/c1ccc(OC)c(OC)c1 (stereo unspecified)	-2	0	-6	2
Cc1cccc(Nc2c([N+](=O)[O-])ccc3nonc23)c1	-8	0	3	-1
COc1ccc(S(=O)(=O)N2c3ccccc3CC2C)cc1 (stereo unspecified)	0	0	48*	2
Cc1ccc(N2CC(C(=O)Nc3ccccc3I)CC2=O)cc1 (stereo unspecified)	-1	0	14	1
Cc1c(C(=O)OCCOc2ccccc2)[nH]c2c1C(=O)CCC2	-6	0	43*	0
COc1cc(/C=N/Nc2snc(SC)c2C#N)cc(OC)c1OC	2	0	34*	-1
CNC(=O)c1c(C)nc(SCC(=O)Nc2ccc(C)c(C)c2)c(C#N)c1-c1ccco1	3	0	-7	-3
CC(C)c1ccc(OCC(=O)Nc2ncn[nH]2)c(Br)c1	9	0	63*	-4
COc1cc(NC(=O)c2ccc3nc(-c4ccc(C(=O)N5CCN(C)CC5)cc4)sc3c2)cc(OC)c1OC	13	0	52*	0
CCCCNS(=O)(=O)c1ccc2nc(SCC(C)=O)[nH]c2c1	-12	0	34*	5
CC(=O)c1ccc2c(c1)[nH]c1cc(C(C)=O)ccc12	10	0	46*	0
Nc1nc(Nc2ccccc2)cc(Nc2ccc(N3CCOCC3)cc2)n1	5	0	15	-2
CCCCCCCCCCCCCCCCOC[C@H](COP(=O)(O)OCC[N+](C)(C)C)OC(=O)NC	-25	.	.	1
CCN1/C(=C/c2ccc3cc(C)ccc3[n+]2C)Sc2ccc3ccsc3c21	23	-1	76*	3
SMILES	MITF inh	FBW7 act	TEAD-YAP inh	GPR151 ag
Cc1cc(N2CCCC(C(=O)Nc3ccc(F)cc3F)C2)n2ncnc2n1 (stereo unspecified)	-2	0	-6	0
O=C1CSc2ccc(S(=O)(=O)N3CCCCCC3)cc2N1	-1	0	5	2
Cc1occc1C(=O)N/N=C/c1cc(Br)ccc1O	18	0	47*	-4
Cc1cccc(C2CC(=O)Nc3cc4c(cc32)OCCO4)c1 (stereo unspecified)	19	1	40*	0
O=C(Nc1cccc(F)c1)c1cccn(OCc2ccccc2F)c1=O	8	0	-31	-1
COCCNc1ccnc2c(-c3cccc(C(=O)O)c3)cnn12	-2	0	99*	1
Nc1ccc(Cl)c(-c2nc3cc(Cl)ccc3o2)c1	23	1	-66	-1
Cn1cc(-c2ccc3cnc(Nc4ccc(-n5cnc(-c6ccncc6)n5)cc4)nc3c2)cn1	14	1	45*	-1
Nc1ccc2oc(-c3ccccc3)nc2c1	1	0	-35	-4
CCOC(=O)c1ccccc1NC(=O)c1ccc(N2C(=O)c3ccccc3C2=O)cc1	14	0	6	-2
Cc1ccc(C(=O)Nc2ccc(C(=O)N3CCCCC3)cc2)cc1	12	3.4*	-18	-2
CCOC(=O)c1cccc(NC(=O)c2ccccn2)c1	0	0	-36	-4
CN1C(/C=C/c2ccccc2Cl)=Nc2cccc3cccc1c23	53*	0	-47	0
Cc1cccc(OCCCN2C(=O)C(=O)c3ccccc32)c1	7	0	-11	0
CC1C(=O)C(=O)/C(=C\c2ccccc2)C1=O (stereo unspecified)	82*	0	0	1
Cc1ccc(C2C(C#N)=C(N)Oc3n[nH]c(C)c32)o1 (stereo unspecified)	6	0	1	-1
COc1ccc2oc(=O)c(C(=O)Nc3ccc(C)cc3Br)cc2c1	-1	0	1	1
CN(C)CCCNc1c([N+](=O)[O-])c(=O)n(-c2ccccc2)c2ccccc12	4	0	-5	0
COc1ccc(S(=O)(=O)Nc2cccc(-c3ccc(N4CCCCC4)nn3)c2)cc1C	-10	0	46*	-3
Cc1ccc(-c2nnc(N3CCN(C(=O)c4ccco4)CC3)c3ccccc23)cc1	-3	2.3*	26	1
Cc1ccccc1NC(=S)Nc1cccnc1	9	0	1	-1
COc1cccc(CN(C)C(=O)c2cnc3cc(-c4cn[nH]c4)ccn23)c1	-5	0	46*	-1
CCOC(=O)C1=C(C)N=c2s/c(=C\c3cccc(OCc4ccc([N+](=O)[O-])cc4)c3)c(=O)n2C1c1ccc(OC)c(OC)c1 (stereo unspecified)	-6	0	2	0
COc1ccc(CNC(=O)Cc2ccc(-n3cccc3)cc2)cc1	16	0	45*	-1
O=C(CSc1ccc(Cl)cc1)Nc1nc2ccc(-c3ccncc3)cc2s1	0	1	77*	1
SMILES	MITF inh	FBW7 act	TEAD-YAP inh	GPR151 ag
O=C(CCN1N=C(c2ccccc2)CCC1=O)NCCN1CCOCC1	2	1	3	0
Cc1sc2ncnc(SCc3cc([N+](=O)[O-])cc4c3OCOC4)c2c1C	3	0	1	-1
CCOC(=O)C1=CN(C(C)C)C=C(C(=O)OCC)C1c1cccc(OC)c1	-42	8.5*	-2	1
CN(C)c1ccc(C2OCC3(CO2)SC(=O)NC3=O)cc1 (stereo unspecified)	11	4.9*	12	-1
CC(C)n1cnc2c(NCc3nc4ccccc4[nH]3)nc(Nc3ncccn3)nc21	-14	0	66*	-1
O=C1CCCN1CCCNc1nc(N2CCN(c3ccccn3)CC2)nc2c1ncn2-c1ccsc1	-7	0	58*	-3
Cc1sc(NC(=O)c2ccco2)c(C(c2cccnc2)N2CCN(c3ccccc3F)CC2)c1C (stereo unspecified)	-14	0	37*	0
O=C(O)CCC(=O)N(C1CC1)C1CCN(CCc2ccccc2)CC1	6	0	0	0
c1ccc(Cc2nc(NCC3COc4ccccc4O3)c3c4c(sc3n2)CCCC4)cc1 (stereo unspecified)	9	0	-6	1
